# High-throughput results from PubChem.
# An excerpt weighted towards active compounds, which were near 19% of everything screened.
# ELG1 DNA repair = inhibitors of ELG1-dependent DNA repair in HEK293T cells; HEK293T ELG1-luciferase reporter, luminescence, 16 h; DNA damage induced by 5-fluorouridine; Potency, µM (series often up to 46.1 µM), inactives show at the highest dose activity change, negative = inhibition, usual class: inhibitors; 2.3% of 330,000 active; also: potency is read from the fitted curve at half-maximal effect; nearly all actives have a fitted effect of over 55% in size
#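 HEK293T cells expressing luciferase-tagged ELG1 (2,000/well) received 5-Fluorouridine plus compound or DMSO for 16 hr at 37 °C. Luciferase was read by ONE-Glo luminescence after 30 min at room temperature.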
# TDP1 cell noCPT = qHTS for Inhibitors of human tyrosyl-DNA phosphodiesterase 1 (TDP1): qHTS in cells in absence of CPT; DT40 Tdp1-/- hTDP1 cells, no CPT, ATP luminescence, 48 h; Potency, µM (doses to about 46.2 µM), for inactives: at the top dose activity change, negative = growth inhibition, most hits filed as inhibitors; 15% of 420,000 active; AID 686978, 2013; also: potency is read from the fitted curve at half-maximal effect; nearly all actives have a fitted effect of over 55% in size
#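 Growth kinetics read by CellTiter-Glo luminescence after ≥48 hr at 37 °C. Cells: DT40 Tdp1-/- stably carrying human TDP1, 400 per well, compound exposure in the absence of CPT (DMSO vehicle).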
# TDP1 cell CPT = DT40-hTDP1 cell growth loss with CPT; AID 686979; Potency, µM (top dose mostly 46.2 µM), for inactives: top-dose activity change, negative = growth inhibition, actives largely listed as inhibitors; chicken DT40 Tdp1-/-;hTDP1 cells + 20 nM CPT, ATP luminescence, 48 h; 12% of 420,000 active; also: potency is read from the fitted curve at half-maximal effect; nearly all actives have a fitted effect of over 55% in size
#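 Chicken DT40 Tdp1-/- cells complemented with human TDP1, 400 cells/well, exposed to compounds plus 20 nM camptothecin for at least 48 h at 37 C; viability read as ATP content by CellTiter-Glo luminescence.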
# HT1080 IDH1KD tx = kills HT-1080 cells with IDH1 knockdown | HT-1080 IDH1 knockdown viability, ATP luminescence, 48 h | Potency, µM (titrated, usually from 46.1 µM), for the others: at the top dose activity, negative = toxicity, most hits filed as cytotoxic | 2% of 360,000 active | AID 686971;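 also: potency is read from the fitted curve at half-maximal effect; 0% = DMSO wells and -100% = cell-free medium wells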
#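 Viability of IDH1-knockdown HT-1080 fibrosarcoma cells was assessed by CellTiter-Glo after 48 h at 37 °C with titrated compound; concentration-effect curves were classified by fit quality and response size.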
# IL1B secr inh = blocks inflammasome-driven IL-1 beta release | THP-1 LPS/ATP IL-1B secretion, AlphaLISA, 16 h; hits give low values | activity change, % at 57.5 µM | 4.7% of 360,000 active | AID 743279; in the data active = activity change below about -50%; inconclusive = mostly about -30% to -49%
#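 Secreted IL-1B measured by AlphaLISA bead assay after 16 h compound exposure of THP-1 cells; compounds (final up to 57.5 uM) added 1 h before LPS (250 ng/mL) and ATP (1.25 mM) stimulation; lower signal means less secretion.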
# HT1080-NT tox = kills 2HG-producing HT-1080-NT fibrosarcoma cells | HT-1080-NT fibrosarcoma viability, CellTiter-Glo ATP luminescence, 48 h | Potency, µM (top dose mostly 46.1 µM), for inactives: at the top dose activity, negative = less viability, most hits filed as cytotoxic | 1.6% of 360,000 active | AID 686970;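 also: NT is the 2HG producing partner of a matched IDH1 knockdown line; potency is read from the fitted curve at half-maximal effect; 0% = DMSO-treated cells and -100% = media-only wells without cells; nearly all actives have a fitted effect of over 55% in size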
#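 750 cells/well, RPMI + 5% FBS; 2 h settle, compound pin-transfer, 48 h at 37 degrees C. CellTiter-Glo 10 min RT, luminescence. Normalized to DMSO and media-only wells.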
# An asterisk follows results filed as active; ? = inconclusive; nt = not tested or not shown; [ ] = another dose, or the depositor's remark. Unless noted, calls follow the shape of the dose curve; as a rule, active = well fitted curve in the direction sought with a large enough effect; inconclusive = small, poorly fitted or top-dose-only effect, or another doubt; inactive = no such curve, though single readings can be large; an effect the other way counts as inactive or inconclusive. Unless noted, % is scaled to controls: 0 for no effect and ±100 for the full control effect.
SMILES,ELG1 DNA repair,TDP1 cell noCPT,TDP1 cell CPT,HT1080 IDH1KD tx,IL1B secr inh,HT1080-NT tox
CCCCNC(=O)C1(N2C(=O)c3ccccc3C2=O)CCCC1,nt,-19%,-8%,-9%,1,0%
NNC(=O)c1cc(-c2cccs2)nc2ccccc12,?,?,?,?,3,-8%
CCCNC(=O)C1(C)CCCN(Cc2ccc(Oc3ccccc3)cc2)C1 (centres undefined),nt,18µM*,21µM*,?,0,-28%
COCCn1c(=O)c(-c2ccc(Cl)cc2)nc2cnc(OCc3ccccc3)nc21,nt,22%,17%,nt,nt,nt
COc1cccc(CN2CCC3(CCC(CNC(=O)c4cc(C)nn4C)O3)CC2)c1OC (centres undefined),nt,-20%,4%[9.04 µM],nt,nt,nt
Cc1onc(-c2ccccc2)c1-c1nnc(-c2ccccc2C(F)(F)F)o1,?,?,2%,-26%,?,0%
CCOc1ccccc1C(=O)Nc1cc2c(cc1N1CCCC1)n(CC)c(=O)n2CC,8.2µM*,4.6µM*,4.6µM*,-25%,-10,-3%
CCC1(c2ccc(Cl)cc2)NC(=O)N(CC(=O)NC2CCCCCC2)C1=O (centres undefined),-16%,23µM*,?,-10%,-30,1%
Cc1ccc(-c2nnc3ccccc3c2C(=O)Nc2cccc(C(F)(F)F)c2)cc1,nt,-7%,-7%,nt,nt,nt
O=C(N[C@@H]1C/C=C\C[C@@H](CC(=O)N(CCO)Cc2ccccc2)C(=O)NC[C@H](c2ccccc2)OC1=O)OCC1c2ccccc2-c2ccccc21,15µM*,7.3µM*,2.6µM*,-21%,-6,?
CN(CC(=O)Nc1cccc(S(=O)(=O)NC2=NCCC2)c1)Cc1cccc(F)c1,13%,-14%,1%,2%,-13,7%
CC(NC(=O)C1CCOCC1)c1nnc2n1CCN(Cc1ccc3ccccc3c1)CC2 (centres undefined),nt,-16%,15%[9.04 µM],nt,nt,nt
CCOc1cc(/C=N/Nc2nc(N3CCCC3)nc(N3CCCC3)n2)ccc1O,12µM*,?,?,-4%,-4,-1%
O=C(CNCc1ccc(Cl)cc1)Nc1cc(S(=O)(=O)N2CCCC2)ccc1Cl,nt,?,21µM*,-2%,-3,4%
C=C1C=C(C(F)F)n2ncc(C(=O)NCc3ccc(OC)cc3)c2N1,nt,?,11µM*,nt,nt,nt
Cc1cccc(C(P(=O)(c2ccccc2)c2ccccc2)P(=O)(c2ccccc2)c2ccccc2)n1,11%,16µM*,?,9%,-10,-1%
Cc1ccc(S(=O)(=O)N(C)CC(=O)Nc2ccc3c(c2)OCO3)cc1,8%,-10%,20%,2%,17,5%
COc1ccc(N2Cc3cccc(C(=O)Nc4ccc(C)c(C)c4)c3C2=O)cc1,nt,-6%,-19%,nt,nt,nt
Cc1ccc(C)c(C(=O)COC(=O)c2ccccc2N2C(=O)C3C4CCC(C4)C3C2=O)c1 (centres undefined),-16%,21µM*,21µM*,-3%,-11,0%
O=C(c1ccncc1)N1CCC2(CC1)CN(C(c1ccccc1)c1ccccc1)C2,nt,-3%,7%,nt,nt,nt
Nc1nc2ccc(Cl)cc2cc1C(=O)NC1CC1,nt,-16%,-9%,-12%,20,-12%
COC(=O)[C@]12CCCCC=C1N(CCc1ccc(OC)c(OC)c1)C(=O)[C@H](CC(=O)NCCCCc1ccccc1)C2,nt,16µM*,21µM*,?,?,?
CCCCN(C)C(=O)c1ccc(Nc2nc(C(N)Cc3ccc(C(F)(F)F)cc3)cs2)nc1 (centres undefined),nt,12µM*,8.2µM*,16µM*,-30,?
Cn1ccnc1C(=O)c1cccc([N+](=O)[O-])c1,?,0%,-3%,6%,5,17%
CCOC(=O)C1=C(N)Oc2ccc(Br)cc2C1C(C#N)C(=O)OCC (centres undefined),nt,3%,-5%,nt,nt,nt
SMILES,ELG1 DNA repair,TDP1 cell noCPT,TDP1 cell CPT,HT1080 IDH1KD tx,IL1B secr inh,HT1080-NT tox
CCOC(=O)c1cc(CC)sc1NC(=O)C1CC(=O)NN1Cc1ccccc1 (centres undefined),7%,16µM*,?,21µM*,-60*,?
COc1ccc(-c2csc3ncnc(N4CCN(c5cccc(OC)c5)CC4)c23)cc1,6.5µM*,18µM*,16µM*,1%,-6,-12%
Cc1cnc(CNc2ncncc2-c2ccccc2C)cn1,nt,?,-1%,nt,nt,nt
COc1ccc(Br)c(Cn2c(C)c(C(=O)NCc3cccc([N+](=O)[O-])c3)sc2=O)c1,nt,-89%,-20%,-4%,-18,-2%
CCOC(=O)C1(C)CCN1C(=O)/C=C/c1ccccc1 (centres undefined),nt,-21%,-24%,8%,23,23%
CCCn1c2ccccc2c2cnn(CC(=O)NCCc3cc(OC)ccc3OC)c(=O)c21,nt,16µM*,?,nt,nt,nt
O=c1c2c(-c3ccccc3)csc2nc2c3ccccc3c(NCCN3CCOCC3)nn12,8%,5.2µM*,8.2µM*,10µM*,-101*,15µM*
COc1ccc(N(CC(=O)NCc2ccco2)C(=O)CCC(=O)Nc2nccs2)c(OC)c1,-13%,-26%,-7%,-1%,-25,-19%
Cc1cc(-c2ccc(/C=N/n3cnnc3)o2)c(C)c([N+](=O)[O-])c1,13%,-13%,-29%,3%,-71*,9%
COc1ccc(S(=O)(=O)N2CCCC2)c(Cl)c1Cl,12%,-24%,-23%,-8%,-12,-4%
Cc1ccccc1C(=O)Nc1cc(C(F)(F)F)ccc1-n1cncn1,3%,-6%,20%,0%,31,5%
CCC(=O)Nc1c(C#N)c2nc3ccccc3nc2n1-c1ccc(C)cc1,nt,-3%,-7%,-1%,34,2%
